One test concerns the target Albumin (Bos taurus) (UniProt P02769). Briefly: compounds binding labelled BSA control protein – biochemical, small-molecule microarray, Alexa647 label, 635/667 nm fluorescence, artefact control for SMM control protein annotation, profiling panel (AID 1118).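 Note: score merges 667 nm emission intensity and signal-to-noise per printed compound spot.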 To be noted: BSA-A647 binding, fluorescence 635 nm, higher = more signal.
Test [1] is described as follows: probe aXIP binding to arrayed compounds – biochemical, NeuroSMM set, 635/667 nm fluorescence, primary screen (AID 1119).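 Note: probe is the protein aXip251-270 applied at 1 µg/mL to compound-printed slides; binding of probe to printed compounds measured as 667 nm fluorescence plus signal to noise.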 Conditions: small-molecule microarray, higher = more signal, called active from +8 up or from −8 down.
Test [2] in a line: probe aNOTCH3 binding on compound microarray – biochemical, small-molecule microarray, 635/667 nm fluorescence, primary screen (AID 1120).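 Note: probe is a biotin-tagged antibody raised against NOTCH3 rather than NOTCH3 protein; score merges spot fluorescence near 667 nm with spot signal to noise.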 Conditions: higher = more signal.
A short description of test [3]: probe aNOTCH2 binding on compound microarray – biochemical, small-molecule microarray, 635/667 nm fluorescence, primary screen (AID 1121).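 Note: score merges feature fluorescence read at 667 nm with its signal to noise.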 To be noted: higher = more signal.
Test [4] deals with Carbonic anhydrase 2 (Homo sapiens) (UniProt P00918). Put plainly: compounds binding carbonic anhydrase 2 – biochemical, small-molecule microarray, Alexa647-labelled CAII, profiling panel (AID 1122). To be noted: CAII-A647 binding fluorescence, higher = more signal.
Test [5] can be described thus: COS7 lysate on small-molecule microarray, probe aHis, 635 nm (AID 1123).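 Note: z-score combines 667nm fluorescence intensity with signal-to-noise per printed compound spot.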 Conditions: COS7 cell lysate, fluorescence, higher = more signal.
Test [6] is described as follows: probe aLAP1 signal on lysate-treated microarray – cell lysate, small-molecule microarray, COS7 lysate, primary screen (AID 1124).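 Note: lysate comes from COS7 cells expressing LAP1 and is applied at 0.3 µg/mL; score merges spot fluorescence near 667 nm with signal-to-noise over triplicate slides.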 To be noted: probe aLAP1, fluorescence, higher = more signal.
For the next test, the system named is Sam68 (KHDRBS1). Put plainly: compounds binding KHDRBS1 protein – biochemical, small-molecule microarray, 635 nm fluorescence, primary screen (AID 1125).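 Note: score merges 667 nm channel intensity with signal to noise over triplicate slides.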 Conditions: higher = more signal.
Test [7] deals with Chordin-like protein 2 (CHRDL2). Put plainly: compounds binding chordin-like 2 – biochemical, small-molecule microarray, 635 nm fluorescence, primary screen (AID 1126).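 Note: printed compound slides probed with Chrdl2 protein at 4 µg/mL for 1 h at 4 C; score merges 667 nm emission intensity with signal to noise over three replicate slides.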 Conditions: fluorescence 635 nm, higher = more signal.
Test [8] concerns the target Concanavalin-A (Canavalia ensiformis) (UniProt P02866). Put plainly: compounds binding concanavalin A lectin – biochemical, small-molecule microarray, Alexa647 label, 635 nm, artefact control for SMM control protein annotation, primary screen (AID 1127).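 Note: z combines 667 nm emission intensity with signal-to-noise across three replicate slides.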 To be noted: ConA-A647 binding fluorescence, higher = more signal.
A short description of test [9]: compounds binding Alexa647 anti-His antibody – biochemical, small-molecule microarray, 635 nm fluorescence, artefact control for SMM control protein annotation, primary screen (AID 1128).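 Note: score merges feature fluorescence with signal-to-noise for each printed compound spot.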 To be noted: higher = more signal.
Test [10] concerns Human papillomavirus type 1a E7 protein (residues 1-88). Put plainly: HPV1a E7 small-molecule binders, primary screen, biochemical, small-molecule microarray, residues 1-88, 635 nm (AID 1129). To be noted: small-molecule microarray binding, fluorescence 635 nm; higher = more signal.
The target in test [11] is Focal adhesion kinase 1 (Homo sapiens) (UniProt Q05397). Put plainly: PTK2 protein binding on printed compound slides – biochemical, small-molecule microarray, 635/667 nm fluorescence, BSA, DTT, primary screen (AID 1130).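 Note: composite of spot emission at 667 nm and signal to noise over triplicate slides.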 To be noted: 635 nm fluorescence, higher = more signal.
Test [12] has as its system Fibrinogen (Alexa647-labelled). Put plainly: Alexa647-fibrinogen binding to printed small molecules – biochemical, small-molecule microarray, 635/667 nm fluorescence, artefact control for SMM control-protein annotation, profiling panel (AID 1131).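 Note: z-score merges 667 nm fluorescence with per-spot signal-to-noise over triplicate slides.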 To be noted: fibrinogen-A647 binding fluorescence, higher = more signal.
For test [13], the target named is Follistatin (Homo sapiens) (UniProt P19883). Briefly: FST protein binding to printed compounds – biochemical, small-molecule microarray, 635/667 nm fluorescence, primary screen (AID 1132). To be noted: 635 nm fluorescence, higher = more signal.
Test [14] deals with Fibroblast growth factor 2 (Homo sapiens) (UniProt P09038). Put plainly: basic fibroblast growth factor binding to printed compounds – biochemical, small-molecule microarray, 635/667 nm fluorescence, primary screen (AID 1133). To be noted: FGF2, fluorescence 635/667, higher = more signal.
Test [15] can be described thus: JC-1 mitochondrial potential readout, lung cancer cells – cell-based, A549, JC-1 fluorescence, basal, 24 h, 100 nL, profiling panel (AID 1138).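 Note: A549 lung adenocarcinoma cells under basal conditions with no added stimulus; test concentration not given here.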 Conditions: higher = more signal.
A further test deals with Lefty1. Briefly: Lefty1 protein binding to printed compounds – biochemical, small-molecule microarray, 635/667 nm fluorescence, primary screen (AID 1139). To be noted: fluorescence 635/667, higher = more signal.
Test [16] has as its system wheat germ agglutinin (Triticum aestivum), Alexa647-labelled. Briefly: Alexa647-WGA lectin binding to printed small molecules – biochemical, small-molecule microarray, 635/667 nm fluorescence, artefact control for SMM control-protein annotation, profiling panel (AID 1140).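 Note: score merges 667 nm feature emission with signal to noise over triplicate slides.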 To be noted: WGA-A647 binding, 635 nm fluorescence, higher = more signal.
For test [17], the target named is Luciferin 4-monooxygenase (Photinus pyralis) (UniProt P08659). Briefly: inhibition of purified Photinus pyralis luciferase – biochemical, luminescence, purified enzyme, 2006 set, primary screen (AID 1141).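 Note: cell-free assay with purified firefly luciferase at 100 ng per well in PBS; test concentration not given here.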 To be noted: purified firefly luciferase, SteadyGlo luminescence, 30 min; higher = more signal, called active from +8 up or from −8 down.

Calls of active or inactive are those of the source.

Chain of Concanavalin-A (Canavalia ensiformis) (P02866 whole entry, looked up): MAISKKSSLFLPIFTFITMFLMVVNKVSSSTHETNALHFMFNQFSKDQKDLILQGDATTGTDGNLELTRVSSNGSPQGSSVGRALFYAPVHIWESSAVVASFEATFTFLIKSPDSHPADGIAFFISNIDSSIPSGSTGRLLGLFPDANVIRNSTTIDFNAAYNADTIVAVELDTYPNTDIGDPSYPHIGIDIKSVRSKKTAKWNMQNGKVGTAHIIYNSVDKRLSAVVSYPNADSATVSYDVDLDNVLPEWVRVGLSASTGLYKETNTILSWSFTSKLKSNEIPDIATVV
Chain of Focal adhesion kinase 1 (Homo sapiens) (Q05397 whole entry, looked up): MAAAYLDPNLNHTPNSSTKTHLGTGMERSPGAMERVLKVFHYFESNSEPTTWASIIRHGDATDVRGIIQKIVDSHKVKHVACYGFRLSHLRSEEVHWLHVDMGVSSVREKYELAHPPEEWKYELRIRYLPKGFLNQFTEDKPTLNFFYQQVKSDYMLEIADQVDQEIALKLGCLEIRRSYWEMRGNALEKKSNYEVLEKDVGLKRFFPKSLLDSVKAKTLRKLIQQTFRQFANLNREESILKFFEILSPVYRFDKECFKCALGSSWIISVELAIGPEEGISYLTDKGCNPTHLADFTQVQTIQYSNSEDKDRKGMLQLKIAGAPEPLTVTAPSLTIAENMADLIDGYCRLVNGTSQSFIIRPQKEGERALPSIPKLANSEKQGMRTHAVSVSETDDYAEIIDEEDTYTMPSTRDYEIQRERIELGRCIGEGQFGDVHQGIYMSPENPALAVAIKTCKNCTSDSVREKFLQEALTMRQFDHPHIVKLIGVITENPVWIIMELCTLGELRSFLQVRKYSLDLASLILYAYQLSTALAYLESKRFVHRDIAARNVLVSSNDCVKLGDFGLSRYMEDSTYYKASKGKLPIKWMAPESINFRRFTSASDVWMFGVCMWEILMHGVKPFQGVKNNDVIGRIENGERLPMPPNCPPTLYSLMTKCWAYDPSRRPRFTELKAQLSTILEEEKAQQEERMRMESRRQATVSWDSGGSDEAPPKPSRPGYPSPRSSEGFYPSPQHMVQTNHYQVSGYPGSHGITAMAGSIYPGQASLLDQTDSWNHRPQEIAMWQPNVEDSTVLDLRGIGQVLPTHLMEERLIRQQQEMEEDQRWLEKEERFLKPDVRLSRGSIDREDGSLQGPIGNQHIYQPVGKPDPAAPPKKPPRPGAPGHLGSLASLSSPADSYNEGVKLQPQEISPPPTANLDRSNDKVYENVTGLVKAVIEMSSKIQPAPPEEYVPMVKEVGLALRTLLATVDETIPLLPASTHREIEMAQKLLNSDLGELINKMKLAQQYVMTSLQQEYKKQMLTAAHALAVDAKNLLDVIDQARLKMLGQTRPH
Chain of Follistatin (Homo sapiens) (P19883 whole entry, looked up): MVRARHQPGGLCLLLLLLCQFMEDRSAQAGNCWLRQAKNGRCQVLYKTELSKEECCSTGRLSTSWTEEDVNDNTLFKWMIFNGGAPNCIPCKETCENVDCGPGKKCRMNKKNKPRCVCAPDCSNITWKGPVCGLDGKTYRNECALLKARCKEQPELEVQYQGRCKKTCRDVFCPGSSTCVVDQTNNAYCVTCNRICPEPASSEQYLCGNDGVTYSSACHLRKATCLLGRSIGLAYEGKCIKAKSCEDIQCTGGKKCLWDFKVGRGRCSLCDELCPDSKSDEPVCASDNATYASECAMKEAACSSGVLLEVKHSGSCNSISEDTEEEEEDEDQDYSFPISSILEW
Chain of Albumin (Bos taurus) (P02769 whole entry, looked up): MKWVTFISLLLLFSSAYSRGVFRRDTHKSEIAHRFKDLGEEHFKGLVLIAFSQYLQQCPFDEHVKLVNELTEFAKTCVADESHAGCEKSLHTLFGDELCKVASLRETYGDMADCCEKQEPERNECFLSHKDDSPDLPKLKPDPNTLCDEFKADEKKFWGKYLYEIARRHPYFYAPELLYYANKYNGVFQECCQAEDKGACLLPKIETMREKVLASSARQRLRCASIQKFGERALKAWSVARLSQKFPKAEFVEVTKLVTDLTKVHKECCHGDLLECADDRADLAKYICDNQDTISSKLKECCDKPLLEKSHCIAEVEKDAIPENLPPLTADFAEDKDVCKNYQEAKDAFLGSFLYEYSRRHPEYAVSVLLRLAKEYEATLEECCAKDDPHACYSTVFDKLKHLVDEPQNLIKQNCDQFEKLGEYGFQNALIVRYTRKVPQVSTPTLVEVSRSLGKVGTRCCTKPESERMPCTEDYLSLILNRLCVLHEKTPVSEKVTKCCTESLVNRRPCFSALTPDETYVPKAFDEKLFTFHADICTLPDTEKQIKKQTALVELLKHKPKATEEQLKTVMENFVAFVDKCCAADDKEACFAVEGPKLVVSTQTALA
Chain of Fibroblast growth factor 2 (Homo sapiens) (P09038 whole entry, looked up): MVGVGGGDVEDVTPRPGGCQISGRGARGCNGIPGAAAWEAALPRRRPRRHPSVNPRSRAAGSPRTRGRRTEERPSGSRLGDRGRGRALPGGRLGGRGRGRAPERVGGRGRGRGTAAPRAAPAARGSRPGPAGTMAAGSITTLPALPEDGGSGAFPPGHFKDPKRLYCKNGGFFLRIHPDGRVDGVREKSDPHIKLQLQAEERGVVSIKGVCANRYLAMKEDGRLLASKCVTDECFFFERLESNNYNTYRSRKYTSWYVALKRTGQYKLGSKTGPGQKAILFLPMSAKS
Chain of Luciferin 4-monooxygenase (Photinus pyralis) (P08659 whole entry, looked up): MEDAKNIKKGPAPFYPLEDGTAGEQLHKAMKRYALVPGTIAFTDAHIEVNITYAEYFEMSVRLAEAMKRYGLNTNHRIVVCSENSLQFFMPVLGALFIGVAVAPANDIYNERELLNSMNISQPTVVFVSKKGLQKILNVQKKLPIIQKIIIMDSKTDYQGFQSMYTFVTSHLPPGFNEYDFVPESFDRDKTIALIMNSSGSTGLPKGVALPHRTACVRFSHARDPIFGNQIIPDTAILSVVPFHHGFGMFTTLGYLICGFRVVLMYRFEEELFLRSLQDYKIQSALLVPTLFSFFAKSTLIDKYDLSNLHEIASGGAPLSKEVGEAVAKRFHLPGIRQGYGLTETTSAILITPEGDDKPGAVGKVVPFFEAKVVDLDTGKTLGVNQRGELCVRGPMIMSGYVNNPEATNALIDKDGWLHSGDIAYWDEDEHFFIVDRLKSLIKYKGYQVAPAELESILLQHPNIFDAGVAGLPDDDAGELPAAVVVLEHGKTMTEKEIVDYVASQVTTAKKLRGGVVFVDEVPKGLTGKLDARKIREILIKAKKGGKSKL

In the case of `CCOC(=O)CCN1C(=O)[C@H]2[C@H]3[C@H](O)[C@H](O)CC(=NNC(=O)OCc4ccccc4)[C@H]3CC[C@H]2C1=O`, the composite z-score is -0.914 with Albumin (Bos taurus); 0.232 in test [2]; -0.0309 in [3]; -0.67 in test [4]; -1.26 in test [5]; -0.0688 in test [6]. Further, the composite z-score is -1.01 in the test with Sam68 (KHDRBS1); 1.4 in test [7]; -0.636 in test [8]; -0.954 in [9]; -0.746 in test [10]; -0.355 in [11]. The composite z-score in [12] was -0.714; in [13] it was 0.44; in [14] it was 0.386; in the test on Lefty1, 0.742; in test [16], -0.547. In addition, in test [1], the composite Z-score is 0.734 (inactive). The values for the z-score in test [15] and in test [17] were -0.674 and 0.292 (inactive), respectively.

In the case of `CCOC(=O)[C@H](CC(C)C)NC(=O)CCC1CC(OC(=O)NCCc2ccc(F)cc2)CC2(CCCC(COC(=O)NCc3cccc4ccccc34)O2)O1` (stereo not given in full), the composite z-score with Albumin (Bos taurus) is 0.426; in test [2], -0.235; in test [3], 0.12; in test [4], 0.276; in [5] it was 0.96; in test [6] it was -0.138. Moreover, the composite z-score with Sam68 (KHDRBS1) was determined as 0.695; in test [7], 0.282; in test [8] it was 0.873; in [9], 0.229; in [10] it was 0.982; in test [11], 0.2. The composite z-score in test [12] came out at 0.279; in test [13] it was 1.27; in test [14], 0.634; in the test on Lefty1, 0.774; in test [16] it was 0.0787. In addition, the composite Z-score in test [1] is -0.275 (inactive). Further, the z-score was 0.755 in [15] and 0.6 (inactive) in test [17].

With `CC(=O)OC[C@H]1O[C@H](CC=NOC[C@@H](O)[C@H]2O[C@@H]3OC(C)(C)O[C@@H]3[C@H]2O)C=C[C@@H]1OC(C)=O`, the composite z-score with Albumin (Bos taurus) is 0.846; in test [2], 0.116; in [3], -0.0934; in test [4], 0.298; in test [5] it was 0.548; in [6], 0.79. The composite z-score in the test with Sam68 (KHDRBS1) amounted to 0.883; in [7], 0.0166; in test [8], 0.976; in [9], 0.638; in [10] it was 0.702; in [11], 0.15. In addition, the composite z-score in test [12] is 0.727; in test [13] it was 0.209; in [14], 0.583; in the test on Lefty1 it was 0.385; in test [16], -0.0993. Further, the composite Z-score in test [1] is 0.0765 (inactive). The z-score in [15] is -0.325; in test [17], 0.94 (inactive).

As for `O=C1[C@H]2[C@H]3[C@H](O)[C@H](O)CC(=NOC[C@@H](O)COCc4ccco4)[C@@H]3CC[C@H]2C(=O)N1c1cccc(Oc2ccccc2)c1`, the composite z-score was -0.407 with Albumin (Bos taurus); -0.147 in [2]; -0.22 in test [3]; -0.0803 in [4]; -0.704 in test [5]; -0.0713 in [6]. The composite z-score is -1.43 in the test with Sam68 (KHDRBS1); 0.381 in test [7]; 0.391 in test [8]; -1.01 in test [9]; -0.964 in test [10]; -0.535 in test [11]. Further, the composite z-score in test [12] was -0.535; in [13], 0.942; in [14], 0.285; in the test with Lefty1, 0.0743; in test [16] it was 0.196. In test [1], the composite Z-score was -0.352 (inactive). For the same compound, the z-score in test [15] was -0.268; in [17], 0.921 (inactive).

The values above are taken from PubChem BioAssay.
